Results: PubChem BioAssay AID588342 (National Center for Advancing Translational Sciences (NCATS), 2011)
The whole screen tested about 360,000 compounds, of which about 25,000 (6.9%) were called active. Where a call stands in place of a potency, no number is given. Another 9% or so got no clear call; they are omitted. The call rests on the fitted dose curve; in most records, active means well fitted inhibition curve with a large enough effect; inconclusive means small, poorly fitted or top-dose-only effect; inactive means flat fitted curve, though single readings scatter. The full list was thinned out, with actives kept by preference.

What follows are molecules tested against Luciferin 4-monooxygenase (Photinus pyralis) (UniProt P08659) (assay: qHTS profiling assay for firefly luciferase inhibitor/activator using purifed enzyme and Km concentrations of substrates (counterscreen for miR-21 project)). Details: purified FLuc, luminescence inhibition; series mostly up to 57.5 µM.
Chain of Luciferin 4-monooxygenase (Photinus pyralis) (P08659 whole entry, looked up): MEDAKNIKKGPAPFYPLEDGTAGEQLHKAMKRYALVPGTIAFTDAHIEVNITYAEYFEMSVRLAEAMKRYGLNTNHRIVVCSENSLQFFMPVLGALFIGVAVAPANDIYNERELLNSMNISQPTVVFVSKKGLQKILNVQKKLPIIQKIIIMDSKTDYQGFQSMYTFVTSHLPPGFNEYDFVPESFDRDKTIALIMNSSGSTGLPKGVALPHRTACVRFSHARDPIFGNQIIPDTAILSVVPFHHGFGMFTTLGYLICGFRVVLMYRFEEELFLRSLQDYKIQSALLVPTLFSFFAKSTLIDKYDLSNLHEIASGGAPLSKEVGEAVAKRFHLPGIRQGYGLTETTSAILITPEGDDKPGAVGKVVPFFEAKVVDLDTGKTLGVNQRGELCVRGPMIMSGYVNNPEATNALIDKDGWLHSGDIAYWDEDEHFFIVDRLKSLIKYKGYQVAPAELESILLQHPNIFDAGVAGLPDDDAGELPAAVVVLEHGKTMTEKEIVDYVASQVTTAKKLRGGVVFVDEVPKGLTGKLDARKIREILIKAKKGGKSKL
Description: MLPCN Grant: 1 R21 NS059478-01 (miR-21 grant) Assay Provider: NCGC NCGC Assay Overview: Firefly (Photinus pyralis) luciferase is one of the most commonly used transcriptional reporters for a number of reasons. It is considered one of the more dynamically responsive reporters -that is, responsive to changes in reporter transcription - as it requires no post-translational modifications and is enzymatically active directly after protein synthesis (Wood, 1998). Additionally, the half-life of the luciferase protein is short relative to other reporter-gene products (Wood, 1995). Whereas reporters with long half-lives potentially allow for increased signal due to accumulation of reporter-gene product, once accumulated in the cell, dynamic changes in reporter-gene expression may be difficult to detect(Fan and Wood, 2007; Almond et al., 2004). It has been shown that wild-type P. pyralis luciferase has a half-life of approximately […] hours in mammalian cells (Thompson et al., 1991). Firefly luciferase reporter-gene assays are also generally considered one of the most sensitive assay types (Wood, 1995; Wood, 1998). Although light produced in a bioluminescence reaction is of lower intensity than that produced during fluorescence emission, this is offset by little to no background light inherent to luminescent assays. Thus the luciferase reporter can be expressed at much lower levels than fluorescent proteins while still providing robust signal. # However, it was initially observed, in 1991, by Thompson et al., that compounds that resemble the substrates of firefly luciferase (FLuc) can act as competitive inhibitors of the enzyme, and that these compounds, upon interaction with luciferase in the cell, can actually stabilize the protein and increase its half-life. Accumulated intracellular FLuc protein can be measured as an increase in luminescence signal, upon addition of detection reagents (which contain high concentrations of FLuc substrates) commonly used in high-throughput screening. In cell-based reporter gene assays that use FLuc as the reporter gene to quantitate the potential influence of a given compound against the target biology, this apparent increase in luminescence can mistakenly be interpreted as identification of a compound that is active against the target of interest. This is the case for the miR-21 FLuc reporter gene assay used to identify inhibitors of the miR-21 pathway (PubChem AID 2289) - compounds of interest will inhibit miR-21 biogenesis/expression or activity, and are identified by causing an increase in luminescence, due to increased FLuc translation. However, FLuc inhibitory compounds that stabilize the FLuc protein will give an identical read-out, making it difficult to distinguish compounds that are active against the target from those active against FLuc. Previous profiling work to determine the prevalence of compounds that affect FLuc enzymatic activity (PubChem AID 411) identified that ~3% of the MLSMR library (then at ~72K) inhibited FLuc. […] Since the MLSMR had grown to ~350K compounds, and since it was expected that a significant percentage of compounds found active in the miR-21 FLuc assay would be FLuc inhibitors, the library was screened for activity against FLuc using a biochemical assay of purified FLuc and KM concentrations of FLuc substrates (D-luciferin and ATP).
NCGC Assay Protocol Summary: Reagents: 50mM Tris acetate, pH 7.5; 10mM Mg acetate; 10uM D-luciferin (Sigma #L9504); 10uM ATP; 0.01% Tween-20; 0.05% BSA; 10nM P. pyralis luciferase (Sigma #L9506) Control compounds used were two known firefly luciferase inhibitors (compounds (2) and (5) in Auld et al., 2010), and DMSO. […]
Further: nearly all actives have a fitted effect of over 55% in size.

Structure (SMILES)	Potency
COc1ccc(-c2noc(CCCC(=O)NC3CCCC3)n2)cc1OC	inactive
Cc1cc2nc(SCCN3CCOCC3)[nH]c2cc1C	19 µM (active)
Cn1c(=O)n(Cc2ccco2)c(=N)c2c3c(sc21)CCCC3	inactive
COc1ccc(/C=C/C(=O)c2ccc(NS(=O)(=O)c3ccc(C)cc3)cc2)cc1O	6.01 µM (active)
CCn1nccc1C(=O)Nc1ccc(S(=O)(=O)NC23CC4CC(CC(C4)C2)C3)cc1	inactive
CCOC(=O)c1nc(Nc2ccc(C(=O)OC)cc2)c2ccccc2n1	inactive
C/C=N/NC(=O)CCCC(=O)N/N=C/C	inactive
COc1cc2nc(Cl)nc(NCCO)c2cc1OC	inactive
CC1CCN(C(=O)COC(=O)CCC(=O)c2cccs2)CC1	inactive
COc1ccc(-c2cn[nH]c2-c2ccc(OC)cc2)cc1	inactive
CC(=O)N1c2ccc(S(=O)(=O)N3CCCCCC3)cc2CC1C(=O)NCc1ccccc1C (centres undefined)	inactive
CCOc1ccc(C(=O)Nc2ccc(S(=O)(=O)Nc3cc(C)on3)cc2)cc1	16.9 µM (active)
CCC(=O)NC(=Nc1nc2ccccc2s1)NC(=O)CC	3.79 µM (active)
CCC(=O)N1c2ccc(S(=O)(=O)CCC(=O)N3CCN(c4ccccc4)CC3)cc2CC1C (centres undefined)	inactive
COc1ccc(-n2nnnc2CNC(=O)c2ccc3ccccc3c2)cc1	inactive
Cc1c(CNC(C)c2ccccc2)c(C(=O)O)c(C)n1Cc1c(F)cccc1Cl (centres undefined)	inactive
NS(=O)(=O)c1ccc(NC(=O)/C=C/c2ccccc2Cl)cc1	inactive
Cc1cccc(NC(=S)NC(=O)c2ccc(Br)o2)c1	19 µM (active)
NS(=O)(=O)c1ccc(NC(=O)COC(=O)c2cc3ccccc3oc2=O)cc1	inactive
CSc1nnc(NC(=O)c2nc(S(=O)(=O)Cc3ccc(C)cc3)ncc2Cl)s1	inactive
O=C(COc1ccccc1)Nc1ccc(C(=O)N2CCCC2)cc1	inactive
COC(=O)c1cc(OC)c(OC)cc1NC(=O)CSc1ccc(C)cc1	inactive
Cc1cc(C)cc(OCC(=O)Nc2c(C(=O)c3ccccc3)oc3ccccc23)c1	inactive
COc1cccc(NC(=O)c2ccc(Cn3cc([N+](=O)[O-])cn3)o2)c1	inactive
O=C(Nc1ccccc1Cl)N1CCC(CN2CCCCC2)CC1	inactive
O=C(CN1C(=O)CSc2ncccc21)N1CCOCC1	inactive

Structure (SMILES)	Potency
Cc1cc(/C=C2/NC(=O)NC2=O)c(C)n1-c1cccnc1	15.1 µM (active)
COc1cccc(/C=C2\C=C(c3ccc(C)cc3)OC2=O)c1OC(C)=O	15.1 µM (active)
CCOc1ccc(S(=O)(=O)c2cn(Cc3ccccc3)c3ccc(OCC)cc3c2=O)cc1	inactive
O=C(Cc1ccc(Cl)cc1)Nc1ccc2nn(-c3ccc(Cl)cc3)nc2c1	inactive
CC(CNC(=O)c1nnc(Cc2cccc(F)c2)o1)c1ccccc1 (centres undefined)	inactive
CCc1nnc(SCc2nc(-c3cccc(C)c3)oc2C)c2cc3sc(C)cc3n12	inactive
CC(C)C(=O)Nc1ccc2c(c1)oc1ccccc12	2.69 µM (active)
O=C(COC(=O)c1ccccc1Cl)NC1CCCCCCC1	12 µM (active)
Cc1ccc(C)c(N2CCN(CCCNC(=O)Nc3ccc(Cl)cc3)CC2)c1	inactive
CC(C)(C)NC(=O)CSc1nc(-c2ccc(F)cc2)cc(C(F)(F)F)n1	inactive
Cc1ccc2nc(-c3ccncc3)cc(C(=O)Nc3ccc4c(c3)OCCO4)c2c1	inactive
O=C(NCCc1c[nH]c2ccccc12)C1CCN(Cc2ccc(Br)cc2)CC1	inactive
CC1=C(C(=O)OCc2ccc(C)cc2)C(c2c(Cl)cccc2Cl)CC(=O)N1 (centres undefined)	inactive
Oc1c(Br)cccc1/C=N/Nc1c(F)c(F)c(F)c(F)c1F	inactive
O=C(c1cccs1)c1cn(CCOc2ccc(Cl)cc2)c2ccccc12	inactive
COc1c(O)cc2oc(-c3ccc(O)c(O)c3)cc(=O)c2c1O	19 µM (active)
Cc1ccnc(SCC(N)=O)n1	inactive
Cc1ccc(CN2COc3cc(C)c4c(oc(=O)c5ccccc54)c3C2)cc1	inactive
COc1cccc(NC(=O)N2C3CCCC2CC(NC(C)=O)C3)c1 (centres undefined)	inactive
O=C(CCc1nc2ccccc2c(=O)[nH]1)OCC(=O)c1cccc(Cl)c1	inactive
Cc1nonc1C1CCCN1C(=O)c1cc(COc2cccc(C(F)(F)F)c2)on1 (centres undefined)	inactive
CCOc1ccc(NC(=O)CCc2c(C)nn(-c3ccc(N4CCCC4)nn3)c2C)cc1	inactive
COc1cc(NC(=O)c2nc3ccccc3nc2C)cc(OC)c1OC	inactive
Cc1ccc(-n2ncc3c(Nc4cccc(C(=O)O)c4)ncnc32)cc1	0.953 µM (active)
CC1(C)CC(=O)C=C(c2ccc(Cl)c(C(F)(F)F)c2)C1	inactive
O=S(=O)(NCc1ccccc1Br)c1ccccc1Br	inactive

Structure (SMILES)	Potency
COc1cccc(CN2CCc3nc(SCC(=O)Nc4ccccc4)[nH]c(=O)c3C2)c1	inactive
CN1CCN(c2oc(-c3ccc(COc4ccc(Cl)cc4)o3)nc2C#N)CC1	inactive
COC(=O)c1ccc(CSc2ccc(S(=O)(=O)N3CCCCC3)cn2)cc1	inactive
C=CCc1cccc2cc(C(=O)Nc3ccc(NC(C)=O)cc3)c(=O)oc12	inactive
CCCc1cc(-c2nc(-c3ccc(C)cc3)cs2)ccn1	23.9 µM (active)
COc1cc(C(=O)Nc2ccc(OCc3cc(=O)n4ccc(C)cc4n3)cc2)cc(OC)c1OC	inactive
CN(C(=O)CSc1nc2ccc(NC(=O)COc3ccccc3)cc2s1)c1ccccc1	inactive
CCc1cc2c(N3CCN(c4nnc(CC)s4)CC3)ncnc2s1	inactive
Cc1ccc2oc(=O)c3cnn(CC(=O)N4CCCCCC4)c3c2c1	inactive
Cc1csc(NC(=O)Nc2ccccc2[N+](=O)[O-])n1	4.78 µM (active)
O=C(c1cc(-c2ccc(Cl)cc2)on1)N1CCN(c2ccccc2)CC1	10.7 µM (active)
CCC1=Nc2cc(C(=O)NCC(C)c3ccccc3)ccc2Sc2ccc(C)cc21 (centres undefined)	inactive
Cc1ccc(S(=O)(=O)N2CCCc3cc(NS(=O)(=O)c4cc(C)ccc4C)ccc32)cc1	inactive
Cc1noc(C)c1C(=O)Nc1ccccn1	inactive
CC(C)Cn1c(=O)c2ccccc2n2c(-c3cccc(Cl)c3)nnc12	inactive
O=C(CN1CCN(C(=O)c2cccc(F)c2)CC1)Nc1ccccc1F	inactive
Cn1nc(C(=O)OCC(=O)N(Cc2ccccc2)C(C)(C)C)c2ccccc2c1=O	inactive
CCCCN(CC)CCCNC(=O)c1nn(C)c2c1CSc1ccccc1-2	inactive
CC(OC(=O)c1ccc2ccccc2n1)C(=O)c1ccccc1 (centres undefined)	0.953 µM (active)
Cc1cc(NC(=O)CSCc2ccccc2C)no1	inactive
O=C(O)Cc1sc(-c2ccccc2)nc1-c1cccs1	23.9 µM (active)
O=S1(=O)CCC(NC(=S)SCc2ccccc2Br)C1 (centres undefined)	inactive
S=C(NCCc1ccccc1)NCc1ccccc1Cl	inactive
Cc1cccc(C(=O)Nc2ccc(S(=O)(=O)N3CCCCC3c3cccnc3)cc2)c1 (centres undefined)	inactive
CC(C)N(Cc1nnc(-c2ccccc2Br)o1)C(=O)c1cc(Cl)nc2ccccc12	inactive
Cc1cc(OC(=O)c2ccccc2Cl)ccc1N1C(=O)CCC1=O	5.36 µM (active)

Structure (SMILES)	Potency
Cc1nc2sc(C)c(C)n2c(=O)c1S(=O)(=O)NCCc1ccc(Cl)cc1	inactive
Cc1ccccc1NC(=O)Cn1c(=O)n(Cc2ccco2)c(=O)c2ccc(C(=O)NC3CCCC3)cc21	inactive
CC(=O)Nc1ccc(NC(=O)CSc2nnc(C3CC3)n2-c2ccccc2)cc1	inactive
N#Cc1nc(/C=C/c2ccc(F)cc2)oc1NCc1ccc(F)cc1	inactive
O=C(OCc1cc(=O)n2nc(C3CC3)sc2n1)c1ccccc1Cl	16.9 µM (active)
Cc1occc1C(=O)Nc1cccc(Cn2cccn2)c1	inactive
CN1CCN(c2ccc(S(=O)(=O)Nc3ccccc3)cc2[N+](=O)[O-])CC1	inactive
O=C(c1cn(-c2ccccc2)nc1-c1cccnc1)N1CCN(S(=O)(=O)c2ccccc2F)CC1	inactive
NS(=O)(=O)c1ccc(CCNC(=O)COC(=O)COc2cccc(C(F)(F)F)c2)cc1	inactive
Cn1c(CNC(=O)C(C)(C)C)nc2ccccc21	inactive
Cc1cccc(C(=O)OCC(=O)Nc2ccc(F)cc2)c1	inactive
COc1ccc(OC)c(/C=C/C(=O)c2ccc3c(c2)OCO3)c1	4.78 µM (active)
CC(C)C(NC(=O)c1ccc(Cl)cc1)C(=O)O (centres undefined)	inactive
CCCCn1c(N)c(N(CCC(C)C)C(=O)COC(=O)c2cccnc2OCC)c(=O)[nH]c1=O	inactive
COc1ccccc1NC(=O)/C=C/C(N)=O	inactive
O=C(Nc1cccnc1)c1noc2c1CCCCC2	7.57 µM (active)
COc1ccc(NC(=O)C2CCCN(S(=O)(=O)c3cccc4nonc34)C2)cc1Cl (centres undefined)	inactive
CC(=O)c1ccc(NC(=O)C(C)N(C)CC(=O)Nc2ccccc2Cl)cc1 (centres undefined)	inactive
CSc1ccc(CCNC(=O)c2cnn(-c3ccccc3)c2-n2cccc2)cc1	inactive
Cc1onc(-c2ccccc2)c1C(=O)NNC(=S)NC(=O)c1ccc(F)cc1	inactive
COc1ccc(-c2nc3n(c2Br)CCC3)cc1	7.57 µM (active)
CC1CCCCC1NC(=O)COC(=O)Cc1ccc(Cl)cc1 (centres undefined)	inactive
O=C(CCCn1c(=O)c2cccn2c2cccnc21)NCc1ccc(F)cc1	inactive
CCOc1ccccc1CNCc1c(C(=O)O)c(C)n(Cc2ccc(C)cc2)c1C	inactive
COc1cccc(N2CC(NC(=O)c3ccc4ccccc4c3)CC2=O)c1 (centres undefined)	inactive
c1csc(-c2nnc(COc3ncnc4sccc34)o2)c1	inactive
